Experimental data: PubChem BioAssay; in the data active = activity above about 50%; inactive = the rest

What was measured:
[1] = biological target: Tumor necrosis factor receptor superfamily member 10B (Homo sapiens) (UniProt O14763); assay: caspase-8 TRAIL sensitization, hit retest, confirmation, cell-based, NB7+caspase-8, with/without TRAIL, luminescence panel (AID 651596); conditions: NB7 neuroblastoma + caspase-8, TRAIL sensitization, luminescence viability, with TRAIL, mean of runs, at 10 µM, stronger effect = higher value
Tumor necrosis factor receptor superfamily member 10B (Homo sapiens), sequence (O14763 whole entry, looked up): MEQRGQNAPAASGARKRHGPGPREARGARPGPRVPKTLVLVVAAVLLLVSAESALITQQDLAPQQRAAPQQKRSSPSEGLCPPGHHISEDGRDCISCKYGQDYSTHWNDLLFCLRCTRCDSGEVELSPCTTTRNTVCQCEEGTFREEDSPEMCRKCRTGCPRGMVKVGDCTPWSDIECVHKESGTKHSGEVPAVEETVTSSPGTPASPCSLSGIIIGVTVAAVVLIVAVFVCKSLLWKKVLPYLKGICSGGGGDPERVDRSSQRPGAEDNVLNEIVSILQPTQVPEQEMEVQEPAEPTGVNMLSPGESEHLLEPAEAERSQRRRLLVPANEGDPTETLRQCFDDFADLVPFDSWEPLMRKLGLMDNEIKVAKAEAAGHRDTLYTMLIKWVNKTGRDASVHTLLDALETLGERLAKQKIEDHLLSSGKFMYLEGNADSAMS

[2] = as above; conditions: NB7 neuroblastoma + caspase-8, without TRAIL, luminescence viability, without TRAIL, mean of runs, at 10 µM

Structure (SMILES): Cc1cccc(-n2ncc3c(NC(C)C)ncnc32)c1
- activity [1]: 63.2%
- activity [2]: 64.7%

Structure (SMILES): COc1ccc(C(=O)Nc2ccc3[nH]ccc3c2)cc1
- activity [1]: 95.1%
- activity [2]: 95.3%

Structure (SMILES): N#C/C(=C(/O)c1ccc([N+](=O)[O-])s1)c1nc2ccccc2[nH]1
- activity [1]: 36.3%
- activity [2]: 25%

Structure (SMILES): Cc1cccc(NC(=O)CCc2ccc(N3C(N)=NC(N)=NC3(C)C)cc2)c1
- activity [1]: 81.3%
- activity [2]: 80.4%

Structure (SMILES): O=C(CC1SC(=O)N(Cc2cccc3ccccc23)C1=O)Nc1nccs1 (stereo not drawn)
- activity [1]: 33%
- activity [2]: 74.3%

Structure (SMILES): Cc1ccnc(NC(=S)NC(=O)c2ccco2)c1
- activity [1]: 65.5%
- activity [2]: 57.7%

Structure (SMILES): COc1ccc2[nH]c(-c3ccc(C)cc3)cc(=O)c2c1
- activity [1]: 87.4%
- activity [2]: 87.8%

Structure (SMILES): COc1ccc(/C(N)=N/OC(=O)c2c(-c3ccccc3Cl)noc2C)cc1OC
- activity [1]: 99.1%
- activity [2]: 98.8%

Structure (SMILES): Clc1ccc(-c2nc(-c3ccccn3)no2)cc1Cl
- activity [1]: 77.5%
- activity [2]: 74.5%

Structure (SMILES): COc1ccc(-c2cn3cc(C)ccc3n2)cc1OC
- activity [1]: 74.7%
- activity [2]: 77%

Structure (SMILES): Cc1ccccc1Nc1nn2c(=O)c3ccccc3nc2s1
- activity [1]: 54.2%
- activity [2]: 62.8%

Structure (SMILES): Clc1ccc(-n2ncc3c(N4CCCC4)ncnc32)cc1
- activity [1]: 66.2%
- activity [2]: 53.2%

Structure (SMILES): Cc1nn(Cc2ccc(Cl)cc2Cl)c(C)c1NC(=O)CCl
- activity [1]: 95.8%
- activity [2]: 97.8%

Structure (SMILES): O=c1cc(C(Cl)(Cl)Cl)oc2c1ccc1ccccc12
- activity [1]: 62.7%
- activity [2]: 65.3%

Structure (SMILES): Oc1ccccc1-c1n[nH]c(-c2ccccc2O)n1
- activity [1]: 47.8%
- activity [2]: 48.6%

Structure (SMILES): CCOC(=O)c1cc2c(C)n(-c3ccc(C)cc3)c(C)c2ccc1=O
- activity [1]: 74.9%
- activity [2]: 63.9%

Structure (SMILES): C/C(Cn1nnc([N+](=O)[O-])n1)=N\NC(=O)c1ccc(O)cc1
- activity [1]: 50.4%
- activity [2]: 48.3%

Structure (SMILES): COc1ccc(C=C2OC(=O)C(C(C)=O)=C2O)cc1
- activity [1]: 90.4%
- activity [2]: 89%

Structure (SMILES): O=C(Nc1nsc(-c2ccccc2)n1)c1cccs1
- activity [1]: 56.6%
- activity [2]: 56%

Structure (SMILES): O=C(Nc1ccc2c(c1)OCCO2)c1ccc(Cl)cc1Cl
- activity [1]: 72.8%
- activity [2]: 66.6%

Structure (SMILES): OC(c1cc(-c2cccc(Cl)c2)nc2ccccc12)C1CCCCN1 (stereo not drawn)
- activity [1]: 71.2%
- activity [2]: 82.1%

Structure (SMILES): COc1ccc(C(=O)NNC(=S)NC(=O)/C=C/c2cccs2)cc1
- activity [1]: 36.2%
- activity [2]: 42.2%

Structure (SMILES): Cc1ccccc1C(=O)Nc1ccc2c(c1)OCCO2
- activity [1]: 61.1%
- activity [2]: 63.2%

Structure (SMILES): CS(=O)(=O)c1ccc2nc(NC(=O)c3ccco3)sc2c1
- activity [1]: 61%
- activity [2]: 57.8%

Structure (SMILES): C/C(Cn1nnc([N+](=O)[O-])n1)=N\NC(=O)c1ccccc1O
- activity [1]: 43.8%
- activity [2]: 51%

Structure (SMILES): CCc1nc(N)nc(N)c1-c1ccc(NCCN)c([N+](=O)[O-])c1
- activity [1]: 80.7%
- activity [2]: 81.5%

Structure (SMILES): O=C(Nc1cc(C(F)(F)F)cc(C(F)(F)F)c1)Nc1cnn(-c2ccc([N+](=O)[O-])cc2)c1C(F)(F)F
- activity [1]: 74.2%
- activity [2]: 63%

Structure (SMILES): CN(C)C=Nc1ccc2nc3c(cc2c1)[nH]c1ccccc13
- activity [1]: 76.7%
- activity [2]: 76.3%

Structure (SMILES): CCC(=O)N1CCN(c2ccc(NC(=O)c3cc4ccccc4o3)cc2Cl)CC1
- activity [1]: 79.6%
- activity [2]: 54.4%

Structure (SMILES): O=C(c1ccncc1)N1CCN(c2cc(-c3ccccc3)nc3cc(-c4cccc(Cl)c4)nn23)CC1
- activity [1]: -0.725%
- activity [2]: -15.8%

Structure (SMILES): COc1ccc2oc(C(=O)N3CCc4ccccc43)c(C)c2c1
- activity [1]: 82.7%
- activity [2]: 82.4%

Structure (SMILES): O=S(=O)(Nc1nc2ccccc2nc1N1CCc2ccccc2C1)c1ccc(Br)cc1
- activity [1]: 55.5%
- activity [2]: 66.2%

Structure (SMILES): CCCCc1ccc(NC(=O)c2ccc(N(C)S(C)(=O)=O)cc2)cc1
- activity [1]: 25.8%
- activity [2]: 19.9%

Structure (SMILES): COc1cc(C(=O)Oc2ccccc2/C=N/NC(=O)c2ccc(C)cc2)cc(OC)c1OC
- activity [1]: 51%
- activity [2]: 52.7%

Structure (SMILES): Cc1cccc(C(=O)Nc2ccc(C(=O)Nc3ccc(O)cc3)cc2)c1
- activity [1]: 79.9%
- activity [2]: 89.1%

Structure (SMILES): COc1ccc(CN(C(=O)CSc2nnc(-c3ccccc3C)o2)c2ccc(F)cc2)cc1
- activity [1]: 97.9%
- activity [2]: 97.3%

Structure (SMILES): COc1ccc(S(=O)(=O)N2CCC(C(=O)NCCC3=CCCCC3)CC2)cc1C
- activity [1]: 13.8%
- activity [2]: 22.2%

Structure (SMILES): Cc1cc(C)cc(NS(=O)(=O)c2ccc3c(c2)c(=O)n(C)c(=O)n3C)c1
- activity [1]: 79%
- activity [2]: 82.2%

Structure (SMILES): CSc1ccc(NC(=O)Nc2cc(C)ccn2)cc1
- activity [1]: 52.8%
- activity [2]: 35.7%

Structure (SMILES): CCC(=O)Nc1cc2nn(-c3ccc(OC)cc3)nc2cc1C
- activity [1]: 62.5%
- activity [2]: 61.8%

Structure (SMILES): Cc1nnc(NC(=O)c2ccc(S(=O)(=O)C(F)F)cc2)s1
- activity [1]: 43.1%
- activity [2]: 42.9%

Structure (SMILES): O=C1Nc2ccccc2N(C(=O)c2ccc3ccccc3c2)C1c1nc2ccccc2[nH]1 (stereo not drawn)
- activity [1]: 48.1%
- activity [2]: 43.4%

Structure (SMILES): O=C(CCl)N=c1sccn1Cc1cccc2ccccc12
- activity [1]: 98.8%
- activity [2]: 99.1%

Structure (SMILES): O=C(Nc1cccc(O)c1)c1noc2c1CCc1ccccc1-2
- activity [1]: 76.6%
- activity [2]: 67.1%
